Measurements published in PubChem BioAssay AID1745848 (National Center for Advancing Translational Sciences (NCATS), 2022).
In all, about 2,100 compounds went through this assay and about 940 (45%) were called active. Another 48% or so got no clear call; they are omitted. Calls follow the shape of the dose curve; as a rule, active = well fitted inhibition curve with a large enough effect; inconclusive = small, poorly fitted or top-dose-only effect; inactive = no such curve, though single readings can be large or run the other way. So high a share suggests a set chosen from earlier hits. Some of the results follow.

Experiment: Confirmatory qHTS for Inhibitors of ATXN expression; also: nearly all actives have a fitted effect of over 65% in size
Details: ATXN2-luciferase reporter cells, luminescence, 24 h; series mostly up to 11.5 µM
Outline: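 Cells carrying ATXN2-luciferase reporter exposed 24 h at 37 C to compound. Viability then read by CellTiter-Fluor (25 uM GF-AFC, 30 min), followed by SteadyGlo luminescence; medium-only wells set 100% inhibition.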
Potency is read from the fitted curve at half-maximal effect.

Row | SMILES | Potency
1 | Cc1nc(SCC(=O)Nc2ccc(S(=O)(=O)N3CCOCC3)cc2)c2c(C)c(C)sc2n1 | 3.98 µM (active)
2 | C=CCc1cccc(/C=N/NC(=O)CNc2ccccc2)c1O | 2.82 µM (active)
3 | COc1ccc(/C=C2\SC(=S)N(CCCC(=O)NNC(=O)c3ccccc3O)C2=O)cc1 | 3.98 µM (active)
4 | CCCC1CCC(c2ccc(C(=O)NN)cc2)CC1 (centres undefined) | 2.82 µM (active)
5 | O=C(N/N=C/c1ccc(O)cc1O)c1ccc(CN2C(=O)c3cccc4cccc2c34)cc1 | 2 µM (active)
6 | CCSc1ccc(-c2cc(NC=O)c3ncc(-c4cccc(C(=O)NCCN(C)C)c4)n3c2)cc1 | 3.16 µM (active)
7 | CCCCC(=O)NC(c1ccco1)c1cc(Cl)c2cccnc2c1O (centres undefined) | 3.55 µM (active)
8 | Cc1cc(SCC(=O)N/N=C/c2ccc(O)cc2O)c(C)cc1Br | 5.62 µM (active)
9 | O=C(Oc1c(CN2CCOCC2)cc(Cl)c2cccnc12)c1ccccc1 | 3.55 µM (active)
10 | Cc1ccc(C(C)C)c(OCc2ccc(C(=O)N/N=C/c3cccc(O)c3O)cc2)c1 | 2.82 µM (active)
11 | COc1ccccc1-c1ccc2c(c1)C(C)(Cc1cccc(F)c1)C(=O)N2 (centres undefined) | 28.2 µM (active)
12 | O=C(N/N=C\c1c(O)ccc2ccccc12)c1ccc(S(=O)(=O)N2CCCCC2)cc1 | 0.501 µM (active)
13 | Cc1c(N/N=C(\C#N)C(=O)c2ccccc2)c(=O)n(-c2ccccc2)n1C | 2.51 µM (active)
14 | Oc1[nH]c2ccc(Br)cc2c1N=NC(=S)N1CCOCC1 | 0.631 µM (active)
15 | Cn1c(-[n+]2c(-c3ccccc3)cc(-c3ccccc3)cc2-c2ccccc2)nc2c([N+](=O)[O-])cccc21 | inactive
16 | COc1cc(/C=N\NC(=O)CC#N)ccc1OC/C=C/c1ccccc1 | 28.2 µM (active)
17 | CC(SC(C)C(=O)NN=Cc1cccc(Cl)c1)C(=O)NN=Cc1cccc(Cl)c1 (centres undefined) | inactive
18 | O=C(N/N=C/c1ccccc1O)C1SCCCS1 | 14.1 µM (active)
19 | NNC(=O)/C(=N/Nc1ccccc1)S(=O)(=O)c1ccc(Cl)cc1 | 4.47 µM (active)
20 | CCOc1ccccc1NC(=O)CCCc1nc2ccccc2c(=O)[nH]1 | 2.51 µM (active)
21 | COc1cccc(C2CC(c3c(-c4ccccc4)c4cc(Cl)ccc4[nH]c3=O)=NN2S(C)(=O)=O)c1OC (centres undefined) | 2.82 µM (active)
22 | COc1ccc(CNc2ncnc3c2[nH]c2ccccc23)cc1 | 8.91 µM (active)
23 | C[C@@H]1ON(C)[C@H]2C[C@H]3c4[nH]c5ccc(-c6ccc7c(c6)OCO7)cc5c4CCN3C(=O)[C@@H]12 | 15.8 µM (active)
24 | CN(C)CCNc1ncnc2c1sc1nc(N3CCCC3)c3c(c12)CC(C)(C)OC3 | 25.1 µM (active)

Row | SMILES | Potency
25 | COc1ccc(C2CC(c3ccccc3Cl)=NN2c2ccc(S(N)(=O)=O)cc2)cc1 (centres undefined) | inactive
26 | COC1C=CC=C(C)C(=O)NC2=CC(=O)C(N)=C(CC(C)CC(OC)C(O)C(C)C=C(C)C1OC(N)=O)C2=O (centres undefined) | 0.282 µM (active)
27 | Cc1ccc(Cl)cc1-c1ccc(C=Nc2ccc(N3CCOCC3)cc2)o1 | 12.6 µM (active)
28 | COc1ccc(OC)c(NC(=O)COC(=O)c2c3c(nc4ccccc24)CCCC3)c1 | 3.16 µM (active)
29 | O=S(=O)(c1ccc(F)cc1)c1snnc1-c1ccccc1 | 15.8 µM (active)
30 | Cc1cc(N2CCN(C)CC2)ccc1NC(=O)c1ccc(-c2ccc(Cl)cc2)o1 | 14.1 µM (active)
31 | O=C(CN1C(=O)c2ccccc2S1(=O)=O)Nc1ncc(Cl)cc1Cl | 2.82 µM (active)
32 | CCn1c(C)cc(C(=O)CN2C(=O)c3ccccc3S2(=O)=O)c1C | 1.26 µM (active)
33 | Cc1cc(NC(=O)CSc2nccn2-c2cccc(C)c2C)no1 | inactive
34 | Cc1cc(C)cc(NC(=O)CSc2nc3nc(C)cc(C)c3c(=O)[nH]2)c1 | 28.2 µM (active)
35 | CC(=O)N/N=C/c1cc(C(C)(C)C)cc(/C=N/NC(C)=O)c1O | 2.82 µM (active)
36 | COc1cccc(C(=O)Nc2nc(-c3ccc(S(=O)(=O)N4CCOCC4)cc3)cs2)c1 | 1.58 µM (active)
37 | CCOC(=O)N(C)c1c(CC)nc2c(OCc3ccccc3OC)cccn12 | inactive
38 | COc1cccc2c1C(CO)N1C(C#N)C3CC(C(=O)O)C(C1C2)N3C (centres undefined) | 0.282 µM (active)
39 | NC(=O)c1c(NC(=O)c2ccc(S(=O)(=O)N3CCOCC3)cc2)sc2c1CCCCC2 | inactive
40 | Cc1ccc(C)n1-c1ccc(C(=O)N2CCC(C(N)=O)CC2)cc1 | inactive
41 | O=C(CNS(=O)(=O)c1ccc([N+](=O)[O-])cc1)N/N=C/c1ccc(O)cc1O | 3.16 µM (active)
42 | COc1ccc(Cl)cc1C(Nc1cccnc1)c1ccc2cccnc2c1O (centres undefined) | 12.6 µM (active)
43 | CC(=O)Nc1cc(-c2ccc(C(=O)NC3CC3)cc2)cn2c(-c3cccc(C(C)=O)c3)cnc12 | inactive
44 | CCN(CC)CCn1c2ccccc2c2cnc(N)c(C#N)c21 | 1.58 µM (active)
45 | CN(C(=O)c1cnc(N2CCN(c3ncccn3)CC2)c2ccccc12)c1ccc(Cl)cc1 | 28.2 µM (active)
46 | Cc1cccc(/C=N/NC(=O)c2c(-c3ccccc3)noc2C)c1O | 1.26 µM (active)
47 | Cc1sc2nc(CN3CCCC3)nc(N3CCC(C(N)=O)CC3)c2c1C | inactive
48 | COc1ccc(C(=O)C=CNNC(=O)c2ccc(Cl)cc2)cc1 | 14.1 µM (active)

Row | SMILES | Potency
49 | Cc1ccc(C)c(NC(=O)CSc2n[nH]c(-c3ccccn3)n2)c1 | 22.4 µM (active)
50 | C/C(=N\NC(=O)C1COc2ccccc2O1)c1ccccn1 (centres undefined) | 0.631 µM (active)
51 | CCn1cc(C(=O)NCc2cccc(F)c2)c(=O)c2cc(F)c(N3CCN(C(=O)c4ccco4)CC3)cc21 | 15.8 µM (active)
52 | Cc1ccc(N/C(N)=N/c2nc(C)cc(N3CCCCC3)n2)c(C)c1 | 3.98 µM (active)
53 | O=C(CSc1nnnn1-c1ccccc1)Nc1nsc(-c2ccccc2)n1 | inactive
54 | Cc1ccc(Nc2c(-c3ccccn3)nc3cccc(C)n23)cc1 | 3.16 µM (active)
55 | COc1ccc(C(=O)N/N=C/c2cc(Br)ccc2O)cc1OC | 3.16 µM (active)
56 | O=C(CC1NCCc2ccccc21)Nc1ccc(Cl)cc1 (centres undefined) | inactive
57 | CN(C)CCNc1ncnc2c1sc1nc(N3CCOCC3)c3c(c12)CC(C)(C)SC3 | 15.8 µM (active)
58 | CC[C@@]1(O)C(=O)OCc2c1cc1n(c2=O)Cc2cc3c(CN(C)C)c(O)ccc3nc2-1 | inactive
59 | O=[N+]([O-])c1cc(O)c2ncccc2c1 | 3.16 µM (active)
60 | CCn1c(COc2ccccc2C)nnc1SCC(=O)N1CCN(c2ccccc2)CC1 | 14.1 µM (active)
61 | CC(C)(C)c1cc[n+](C2=C([O-])c3ccccc3C(=O)/C2=N\S(=O)(=O)c2cccs2)cc1 | 1.12 µM (active)
62 | COc1cccc(/C=N/NC(=O)c2nc(-c3ccccc3)cc(-c3ccccc3)n2)c1O | 1 µM (active)
63 | CCN(CC)S(=O)(=O)c1cccc(NC(=O)Nc2cccc(C(F)(F)F)c2)c1 | 1.78 µM (active)
64 | Cc1c(N/N=C(\C#N)C(=O)c2ccc(Cl)cc2)c(=O)n(-c2ccccc2)n1C | 1.12 µM (active)
65 | COc1ccc(-c2cc(NC=O)c3ncc(-c4cccc(C(=O)NCCN(C)C)c4)n3c2)cc1 | inactive
66 | O=[N+]([O-])c1ccc(O)c(/C=N/Nc2ncnc3c2cnn3-c2ccccc2)c1 | 1.26 µM (active)
67 | COc1ccc2nc(C)cc(NCc3cccc(C(F)(F)F)c3)c2c1 | 14.1 µM (active)
68 | CCN(CC)c1ccc(/C=C/c2cccc[n+]2C)c(OC)c1 | 2.51 µM (active)
69 | Cc1cc(C)c2nc(N3CCCC(C(=O)N4CCN(c5ncccn5)CC4)C3)sc2c1 (centres undefined) | 3.16 µM (active)
70 | COc1ccc(CNC(=O)Nc2nc(C(N)Cc3ccc(Cl)cc3)cs2)cc1 (centres undefined) | 28.2 µM (active)
71 | C=CCc1ccccc1OCC(=O)N/N=C/c1ccc(OC(C)=O)cc1OC(C)=O | 15.8 µM (active)
72 | CCC(CC)C(=O)c1c[nH]c(C(=O)NCc2ccccn2)c1 | inactive

Row | SMILES | Potency
73 | O=C1c2ccccc2NC(c2ccc(-c3cccc([N+](=O)[O-])c3)o2)N1O (centres undefined) | 15.8 µM (active)
74 | NS(=O)(=O)c1ccc(CCNC(=O)COC(=O)/C=C/c2cc(Br)ccc2F)cc1 | inactive
75 | CCOc1cc(C=C(C(=O)OC)C(=O)OC)ccc1OCc1ccc([N+](=O)[O-])cc1 | 25.1 µM (active)
76 | Cc1ccc(CN2CCSc3ccc(C(=O)NC4CCN(Cc5ccccc5)CC4)cc32)cc1 | 3.16 µM (active)
77 | COc1cc(C)c(C(=O)CC(=O)c2c(C)cc(OC)cc2C)c(C)c1 | inactive
78 | CCCC(=O)NC(c1ccc(C)cc1)c1ccc2cccnc2c1O (centres undefined) | 1.58 µM (active)
79 | O=S(=O)(c1ccc(Cl)cc1)N1CCN(Cc2ccc(O)c3ncccc23)CC1 | 3.55 µM (active)
80 | NC(c1csc(Nc2nccc(C(F)(F)F)n2)n1)C1CCCCC1 (centres undefined) | 3.55 µM (active)
81 | COc1cccc(CNCCc2c[nH]c3ccccc23)c1OCc1ccc(F)cc1 | 3.98 µM (active)
82 | COc1ccc(-c2cc(CNc3nc(NC(C)C)nc4cc(-c5ccccc5)sc34)on2)cc1 | 11.2 µM (active)
83 | NC(=O)c1cc([N+](=O)[O-])ccc1NCc1ccc(N)cc1 | 4.47 µM (active)
84 | CC[C@]12c3[nH]c4ccc(Cl)cc4c3CCN1C(=O)[C@@H](CC(=O)NCC13CC4CC(CC(C4)C1)C3)C[C@@H]2C(=O)N1CCN(C(=O)C2CC2)CC1 | 28.2 µM (active)
85 | Cc1cc(NC(=O)/C=C/C(=O)N(c2ccccc2C)C(C(=O)NC2CCCC2)c2ccc(F)cc2)no1 (centres undefined) | 3.55 µM (active)
86 | CC(=O)NC(c1ccc2ccccc2c1)c1ccc2cccnc2c1O (centres undefined) | 0.141 µM (active)
87 | Cc1ccc(S(=O)(=O)Nc2cc(Cl)c(O)c3ncccc23)cc1 | 3.55 µM (active)
88 | C/C(=N\NC(=O)c1ccc(Cl)c(Cl)c1)c1ccccn1 | 0.178 µM (active)
89 | COc1cccc(-c2nc(N3CCN(C)CC3)c3ccccc3n2)c1O | 3.16 µM (active)
90 | C=CCn1c(CNc2ccc(C)cc2)nnc1SCC(=O)N/N=C/c1ccc(O)cc1O | 10 µM (active)
91 | O=C(Oc1c(CN2CCOCC2)cc(Cl)c2cccnc12)c1cccs1 | 11.2 µM (active)
92 | CC(C)(C)c1ccc(Oc2ccc(N)cc2)cc1 | 2.24 µM (active)
93 | O=C(CN1C(=O)c2ccccc2S1(=O)=O)c1ccc(Cl)cc1Cl | 0.891 µM (active)
94 | O=c1cc(-c2cccnc2)oc2c1ccc1ccccc12 | 3.55 µM (active)
